This passage reports composite z-score and z-score results from PubChem BioAssay.

Each structure is given as a SMILES string. Calls of active or inactive are those of the source. Unless noted, the rule behind the calls is not given here.

In assay [1] the test system is XIP peptide (Xip251-270) binding. In words: XIP fragment 251-270 binding compounds – biochemical, small-molecule microarray, fluorescence 635/667 nm, 0.1 µg/mL protein, primary screen (AID 1182). The settings on record: fluorescent protein binding, 635 nm, higher = more signal, called active from +8 up or from −8 down.
In assay [2] the test system is XIP peptide (Xip251-270). Nature of the assay: compounds binding XIP fragment 251-270 – biochemical, small-molecule microarray, fluorescence 635/667 nm, 0.5 µg/mL protein, primary screen (AID 1183). The settings on record: fluorescence 635 nm, higher = more signal.
Assay [3] in a line: blood-stage malaria parasite viability loss – strain 3D7, DAPI fluorescence, 100 nL, primary screen (AID 1184).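 Note: parasites grown inside human red blood cells in medium with human serum.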 The settings on record: P. falciparum 3D7 growth, 3 d, higher = more signal.
The target of assay [4] is Homeobox protein Hox-A13 (Mus musculus) (UniProt Q62424). Nature of the assay: disruptors of Hoxa13 oligonucleotide interaction – biochemical, fluorescence polarization, labeled oligonucleotide, primary screen (AID 1185). The settings on record: Hoxa13:DNA binding, 15 min, higher = more signal, called active from +8 up or from −8 down.
Assay [5] is described as follows: blockers of DNA damage checkpoint Chk1 activation – imaging, HeLa, hydroxyurea, phospho-Chk1 antibody, percent positive cells, primary screen (AID 1186). The settings on record: hydroxyurea-induced phospho-Chk1 immunofluorescence imaging, higher = more signal.
Assay [6] is described as follows: blockers of DNA damage checkpoint Chk1 activation – imaging, HeLa, hydroxyurea, phospho-Chk1 nuclear intensity, primary screen (AID 1187). The settings on record: hydroxyurea-induced phospho-Chk1 immunofluorescence imaging, higher = more signal.

Homeobox protein Hox-A13 (Mus musculus), sequence (Q62424 whole entry, looked up): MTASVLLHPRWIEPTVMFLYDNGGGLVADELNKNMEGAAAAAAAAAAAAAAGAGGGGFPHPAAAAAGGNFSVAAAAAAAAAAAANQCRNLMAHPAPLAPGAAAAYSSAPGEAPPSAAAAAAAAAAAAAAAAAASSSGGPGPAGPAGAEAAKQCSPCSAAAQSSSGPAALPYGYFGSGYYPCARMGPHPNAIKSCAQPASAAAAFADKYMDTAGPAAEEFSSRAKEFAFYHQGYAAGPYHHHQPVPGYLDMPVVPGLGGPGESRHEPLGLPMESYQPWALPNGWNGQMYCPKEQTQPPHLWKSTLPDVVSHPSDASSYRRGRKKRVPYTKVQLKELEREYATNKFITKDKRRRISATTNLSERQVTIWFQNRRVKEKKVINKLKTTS

Consider `NC(=O)NCC#Cc1ccc2c(c1)[C@]1(C(=O)N2)[C@H](C(=O)N2CCN(c3ncccn3)CC2)[C@H]2C(=O)O[C@H](c3ccccc3)[C@H](c3ccccc3)N2[C@@H]1c1ccc(OCCO)cc1`, for which the composite z-score is -0.134 (inactive) in assay [1] and 0.193 in assay [2]. Besides, the z-score in assay [3] was -0.232; in assay [4], -1.02 (inactive); in assay [5], -0.216 (inactive); in assay [6] it was -0.0071 (inactive).
For `C=C(CCCC)/C(=C/C[C@H](OC(C)=O)c1ccc(OCCO)cc1)c1cc(C(=O)OC)ccc1OC`, the figures for the composite z-score in assay [1] and in assay [2] were -0.124 (inactive) and 0.71, respectively. For the same compound, the z-score in assay [3] is -2.82; in assay [4] it was -3.64 (inactive); in assay [5] it was -1.09 (inactive); in assay [6], -1.97 (inactive).
As to `O=C1[C@@]23C=C(Br)[C@H](C[C@@H]2COC3)[C@@]12CO2`, the composite z-score was -0.0944 (inactive) in assay [1] and 0.0556 in assay [2]. For the same compound, the z-score in assay [3] is 2.53; in assay [4], 0.786 (inactive); in assay [5], 0.854 (inactive); in assay [6] it was 0.352 (inactive).
As to `CC(=O)N1CC(C(O)C2C=CC3C(=O)NC(=O)C3N2Nc2ccc(Cl)cc2Cl)c2ccccc21` (configuration not stated), the composite z-score was 0.111 (inactive) in assay [1] and 0.0205 in assay [2]. Moreover, the z-score was -0.252 in assay [3], -4.92 (inactive) in assay [4], 0.358 (inactive) in assay [5] and 0.492 (inactive) in assay [6].
Regarding `COc1ccc(C#Cc2ccc3c(c2)[C@]2(C(=O)N3)[C@H](C(=O)Nc3nc4ccccc4s3)[C@H]3C(=O)O[C@H](c4ccccc4)[C@H](c4ccccc4)N3[C@@H]2c2ccccc2OCCO)cc1`, the composite z-score was 0.416 (inactive) in assay [1] and 0.598 in assay [2]. Moreover, the z-score is -2.21 in assay [3], -0.889 (inactive) in assay [4], -0.347 (inactive) in assay [5] and -0.392 (inactive) in assay [6].
In the case of `O=C(N1CCOCC1)[C@@]1(CCS(=O)(=O)c2ccccc2)N=C(c2ccc(OCCCO)cc2)O[C@H]1c1ccccc1`, the composite z-score was 1.79 (inactive) in assay [1] and 0.747 in assay [2]. The z-score was -1.39 in assay [3], -5.53 (inactive) in assay [4], 0.0192 (inactive) in assay [5] and 0.249 (inactive) in assay [6].
Turning to `Nc1cc(Br)ccc1C(=O)O`, the composite z-score is 0.513 (inactive) in assay [1] and -0.244 in assay [2]. The z-score is 1.1 in assay [3], 0.686 (inactive) in assay [4], 0.132 (inactive) in assay [5] and 0.343 (inactive) in assay [6].
As for `Cc1ccc(S[C@]2(C(=O)NC(C)C)CC(=O)N(C(C)C)[C@@H]2c2ccc(CO)cc2I)cc1`, the composite z-score in assay [1] is 0.317 (inactive); in assay [2], 0.101. For the same compound, the z-score was -2.02 in assay [3], -2.58 (inactive) in assay [4], 0.0841 (inactive) in assay [5] and 0.925 (inactive) in assay [6].
As to `COc1cc(NN2C(C(O)c3ccccc3)C=CC3C(=O)N(C)C(=O)C32)cc(OC)c1OC` (configuration not stated), the figures for the composite z-score in assay [1] and in assay [2] were 0.561 (inactive) and 0.346, respectively. In addition, the z-score in assay [3] is -0.312; in assay [4], -3.23 (inactive); in assay [5], -0.36 (inactive); in assay [6], -0.516 (inactive).
Regarding `C=C(COC)C(=O)CC[C@H](OC(C)=O)c1ccc(OCCO)cc1`, the composite z-score is -0.388 (inactive) in assay [1] and 0.58 in assay [2]. Moreover, the z-score in assay [3] is -2.39; in assay [4], -4.76 (inactive); in assay [5], -0.559 (inactive); in assay [6], -0.357 (inactive).
For `COc1cc(NN2C(C(O)C3CCCCC3)C=CC3C(=O)N(C)C(=O)C32)cc(OC)c1OC` (configuration not stated), the composite z-score in assay [1] is 0.123 (inactive); in assay [2], 0.704. Moreover, the z-score in assay [3] was -0.246; in assay [4], -4.48 (inactive); in assay [5], 0.281 (inactive); in assay [6] it was 0.264 (inactive).
In the case of `COc1ccc([Si](C)(C)[C@@H]2[C@@H](CC(=O)N3Cc4ccccc4C[C@H]3CO)O[C@]3(C(=O)N(Cc4ccc(N5CCC5=O)cc4)c4ccccc43)[C@H]2C)cc1`, the composite z-score in assay [1] was 1.08 (inactive); in assay [2], 0.682. The z-score is -2.64 in assay [3], -0.855 (inactive) in assay [4], -0.169 (inactive) in assay [5] and 0.14 (inactive) in assay [6].
In the case of `C=C[C@@H](C)[C@@H](OC(=O)Nc1ccc(SC)cc1)c1ccc(OCCO)cc1`, the composite z-score was -0.0412 (inactive) in assay [1] and 0.663 in assay [2]. The z-score was -0.553 in assay [3], -5.52 (inactive) in assay [4], 0.129 (inactive) in assay [5] and 0.387 (inactive) in assay [6].
For `CC(C)CNC(=O)[C@@]1(C)c2ccccc2C(=O)N(Cc2cc(C(F)(F)F)cc(C(F)(F)F)c2)[C@H]1c1ccc(CO)cc1`, the values for the composite z-score in assay [1] and in assay [2] were -0.337 (inactive) and 0.145, respectively. For the same compound, the z-score in assay [3] was -0.607; in assay [4] it was -2.63 (inactive); in assay [5], 0.0613 (inactive); in assay [6] it was 0.447 (inactive).
Turning to `COc1ccc(C(O)C2C=CC3C(=O)N(c4ccccc4)C(=O)C3N2Nc2ccccc2)cc1` (configuration not stated), the composite z-score was 0.348 (inactive) in assay [1] and 0.572 in assay [2]. The z-score in assay [3] is 0.913; in assay [4], -3.76 (inactive); in assay [5], 0.0679 (inactive); in assay [6], -0.392 (inactive).
For `C=C(C)[C@@H]1CC=C(C(O)C2C=CC3C(=O)N(c4ccccc4)C(=O)C3N2Nc2ccc(C#N)cc2)CC1` (some centres not stated), the composite z-score is 0.476 (inactive) in assay [1] and 0.642 in assay [2]. Also, the z-score was 0.807 in assay [3], 1.21 (inactive) in assay [4], -0.169 (inactive) in assay [5] and 0.008 (inactive) in assay [6].
Regarding `COC(=O)[C@@]1(Cc2ccc(OC)cc2)[C@H]2c3cc(C(=O)N4CCCC4)n(Cc4ccc(S(C)(=O)=O)cc4)c3C[C@H]2CN1C(=O)c1ccccc1`, the composite z-score in assay [1] was 0.807 (inactive); in assay [2], 0.511. The z-score in assay [3] was -1.42; in assay [4], -3.91 (inactive); in assay [5], 0.364 (inactive); in assay [6], 0.202 (inactive).
